Most compounds without a hit are left out; they make up all but 2.1% or so of the library.
KKLEB tox: cytotoxicity in KKLEB CF airway cells, primary screen, cytotoxicity control for CF NF-kB inhibitor project, cell-based, uHTS, fluorescence assay plates. activity change (cytotoxicity), % at 5 µM. KKLEB CF airway cells viability, ATPlite luminescence, overnight; active compounds read low; cells stimulated with P. aeruginosa culture filtrate. actives 0.36% (n = 360,000);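 active means corrected activity change at or below -50% at 5 µM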
HIF-2a inh: HIF-2a reporter inhibitors, primary screen, luminescence, 786-0 RCC cells | inhibition, % at 18.8 µM | 786-0 RCC cells HIF-2a reporter, luciferase luminescence, overnight | actives 0.72% (n = 360,000);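 active means inhibition of the luminescence signal of 40% or more relative to plate controls, in a single-dose primary screen at 18.75 µM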
EWS-Fli inh: EWS/Fli-driven NR0B1 reporter inhibitors, primary screen, A673 cells, NR0B1 luciferase, luminescence, MLPCN library; viability-normalised; inhibition, % at 12.6 µM; actives 0.67% (n = 350,000); AID 651661, 2012;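 active means mean inhibition of at least 50% after viability correction, with every replicate also passing that limit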;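 further: firefly luciferase signal divided by Alamar Blue viability fluorescence both relative to DMSO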
PAX8 inh HTS: inhibitors of PAX8-driven TPO luciferase reporter, primary screen, RMG-I cells, single concentration; SteadyGlo, 24 h; actives 1.2% (n = 360,000); inhibition, % at 12.6 µM; AID 652154, 2013;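 active means mean replicate inhibition at least 60% with every replicate also reaching 60%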;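 further: luciferase light reporting Pax8 driven TPO promoter activity; plate controls were median of neutral control wells for no effect and mitoxantrone controls for full effect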
CF NFkB inh: inhibitors of PAF-induced NF-kB signaling, primary screen, cell-based, GFP fluorescence, uHTS. KKLEB NF-kB-GFP reporter, GFP fluorescence overnight. actives 0.86% (n = 360,000). AID 588850, 2011. inhibition, % at 5 µM;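 active means at least 50% inhibition at 5 µM, scaled per plate between neutral and stimulator controls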;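 further: PAF is a Pseudomonas aeruginosa culture filtrate used as stimulus; plate controls were PAF-stimulated DMSO wells for no effect and unstimulated DMSO wells for full effect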
An asterisk follows results filed as active.

For C[C@H]1CCCCO[C@H](CN(C)CC2CC2)[C@@H](C)CN([C@@H](C)CO)C(=O)c2cc(NC(=O)Nc3ccc(C(F)(F)F)cc3)ccc2O1 the results were EWS-Fli inh 0.9 and PAX8 inh HTS 1.8.
Screening C[C@H](CO)N1C[C@H](C)[C@H](CN(C)C(=O)Cc2ccccc2)OCCCC[C@H](C)Oc2ccc(NS(=O)(=O)c3ccccc3)cc2C1=O returned EWS-Fli inh 59.8* and PAX8 inh HTS -4.6.
`O=C(CCCOc1ccc(Cl)cc1Cl)NCCCO` gave KKLEB tox -5.5, HIF-2a inh -25.7 and CF NFkB inh 15.8.
For C=CCn1cc(-c2ccccc2)cc(C#N)c1=O the results were KKLEB tox -95.7*, HIF-2a inh 12.0 and CF NFkB inh 8.3.
`Cc1ccc(S(=O)(=O)Nc2ccc3c(c2)C(=O)N([C@@H](C)CO)C[C@@H](C)[C@@H](CN(C)C(=O)C2CCCCC2)OCCCC[C@@H](C)O3)cc1` gave EWS-Fli inh -13.2 and PAX8 inh HTS -23.0.
For CC(C)c1nc2sc3c(NCc4ccco4)ncnc3c2c2c1COC(C)(C)C2 the results were KKLEB tox -66.2*, HIF-2a inh 26.7 and CF NFkB inh 77.8*.
Screening COc1ccc(S(=O)(=O)/N=C2/C=CC(=O)C(C)=C2C)cc1 returned KKLEB tox 22.0, HIF-2a inh 8.6 and CF NFkB inh -11.3.
For C[C@H](CO)N1C[C@H](C)[C@@H](CN(C)Cc2ccncc2)OCCCC[C@H](C)Oc2ccc(NC(=O)Nc3ccc(C(F)(F)F)cc3)cc2C1=O the results were EWS-Fli inh 0.5 and PAX8 inh HTS 14.9.
Screening Cc1noc(C)c1NC(=O)Nc1ccc2c(c1)C(=O)N([C@@H](C)CO)C[C@@H](C)[C@H](CN(C)S(=O)(=O)c1c(C)noc1C)OCCCC[C@H](C)O2 returned EWS-Fli inh -12.2 and PAX8 inh HTS -1.4.
`COc1cc(OC)c2c(-c3cccc(-c4ccc(NC(C)=O)cc4)c3)cc(=O)oc2c1` gave KKLEB tox -6.7, HIF-2a inh -40.2, EWS-Fli inh 45.7, PAX8 inh HTS 78.5* and CF NFkB inh 42.3.
For CC(C)c1nnc(NC(=O)c2nc(S(=O)(=O)Cc3ccccc3F)ncc2Cl)s1 the results were EWS-Fli inh 61.0* and PAX8 inh HTS -0.4.
Screening Nc1ccc(N=Nc2ccccc2)c(N)n1 returned KKLEB tox -10.3, HIF-2a inh -328.0, EWS-Fli inh -106.6, PAX8 inh HTS -131.1 and CF NFkB inh 63.4*.
CC(=O)Nc1ccc(NCc2cccs2)cc1 was read as KKLEB tox -0.8, HIF-2a inh -15.3, EWS-Fli inh -1.2, PAX8 inh HTS -9.5 and CF NFkB inh 3.9.
COc1cc(NC(=O)c2cc(-c3ccccc3Cl)on2)cc(OC)c1OC was read as KKLEB tox 5.6, HIF-2a inh -58.5, EWS-Fli inh 61.6*, PAX8 inh HTS 8.8 and CF NFkB inh -8.3.
O=C(CSc1c2c(nc3ccc(Cl)cc13)CCCC2)N1CCN(C(=O)c2ccco2)CC1 was read as KKLEB tox -11.7, HIF-2a inh 3.2, EWS-Fli inh 20.7, PAX8 inh HTS 31.8 and CF NFkB inh 53.7*.
`O=C(/C=C/c1c(Cl)nc2ccccn12)Nc1ccc(F)cc1` gave KKLEB tox 7.4, HIF-2a inh -57.0, EWS-Fli inh -7.0, PAX8 inh HTS 111.1* and CF NFkB inh -8.1.
Cc1ccc(-c2cc(-c3ccccc3)no2)cc1 was read as KKLEB tox -32.3, HIF-2a inh -120.9, EWS-Fli inh 58.9*, PAX8 inh HTS -24.0 and CF NFkB inh -17.5.
For O=C(/C=C/c1ccccc1)NC(NC(=S)Nc1ccc(Cl)cc1)C(Cl)(Cl)Cl (stereo unspecified) the results were KKLEB tox -1.7, HIF-2a inh 15.9 and CF NFkB inh 2.5.
`CC(=O)OCC(=O)[C@@]1(O)CC[C@H]2[C@@H]3C[C@H](C)C4=CC(=O)C=C[C@]4(C)[C@H]3[C@@H](O)C[C@@]21C` gave KKLEB tox -10.6, HIF-2a inh 29.7, EWS-Fli inh -12.0, PAX8 inh HTS 4.0 and CF NFkB inh 77.3*.
For C[C@H](CO)N1C[C@H](C)[C@H](CN(C)Cc2ccc(-c3ccccc3)cc2)Oc2ccc(NC(=O)C3CCCCC3)cc2C1=O the results were EWS-Fli inh 12.1.
Cc1cc(NC(=O)CSc2nc3sc(C)c(C)c3c(=O)n2C2CCCC2)no1 was read as KKLEB tox -59.2*, HIF-2a inh 8.9, EWS-Fli inh -9.2 and CF NFkB inh 36.4.
`CN1C(=O)/C(=C\c2ccccc2OCc2ccccc2)SC1=S` gave KKLEB tox -18.1, HIF-2a inh 21.7, EWS-Fli inh -13.2, PAX8 inh HTS 26.4 and CF NFkB inh 39.3.
`O=Cc1c(Cl)nc2ccccn12` gave KKLEB tox 4.3, HIF-2a inh 14.3, EWS-Fli inh 3.2, PAX8 inh HTS 4.6 and CF NFkB inh 1.0.
For COc1ccc(NC(=S)NCc2ccc3c(c2)OCO3)cc1 the results were KKLEB tox -0.2, HIF-2a inh -4.6, EWS-Fli inh 64.7*, PAX8 inh HTS -12.9 and CF NFkB inh 22.1.
Screening Cc1ccc(C2=NN=C(NC(=O)CSc3nc(C)cc(C)n3)SC2)cc1 returned EWS-Fli inh inconclusive and PAX8 inh HTS 76.0*.
For COc1ccc(CN2C[C@H](C)[C@@H](OC)CN(C)C(=O)c3ccc(NC(=O)c4nc5ccccc5s4)cc3OC[C@@H]2C)cc1 the results were EWS-Fli inh 15.3 and PAX8 inh HTS 74.4*.
Screening Cc1ccccc1S(=O)(=O)N1CCCCN2[C@H](C1)[C@H](c1ccc(C#CCN(C)C)cc1)[C@@H]2CO returned EWS-Fli inh -9.1 and PAX8 inh HTS -6.8.
Screening Cc1cc(O)ccc1N/C=C/c1onc(C)c1[N+](=O)[O-] returned KKLEB tox -52.0*, HIF-2a inh -171.3, EWS-Fli inh -21.4, PAX8 inh HTS -81.3 and CF NFkB inh 36.8.

Screening results deposited in PubChem BioAssay by several laboratories.
